Only some compounds are listed: those with a hit (about 8.7% of all), similar ones and a draw of the others.
ALOX12 inh – Primary qHTS assay for inhibitors of human arachidonate 12S-lipoxygenase (ALOX12): Round 2; 580,000 compounds, 1.1% hits; Potency, µM (doses to about 108 µM), without a hit: at the highest dose activity change, negative = inhibition, hits mostly inhibitors; AID 1671190, 2021; purified 12hLO, xylenol orange hydroperoxide absorbance; further: on the % scale 0 is the no-effect control and ±100 the full control effect
Target sequence (P18054 whole entry, looked up): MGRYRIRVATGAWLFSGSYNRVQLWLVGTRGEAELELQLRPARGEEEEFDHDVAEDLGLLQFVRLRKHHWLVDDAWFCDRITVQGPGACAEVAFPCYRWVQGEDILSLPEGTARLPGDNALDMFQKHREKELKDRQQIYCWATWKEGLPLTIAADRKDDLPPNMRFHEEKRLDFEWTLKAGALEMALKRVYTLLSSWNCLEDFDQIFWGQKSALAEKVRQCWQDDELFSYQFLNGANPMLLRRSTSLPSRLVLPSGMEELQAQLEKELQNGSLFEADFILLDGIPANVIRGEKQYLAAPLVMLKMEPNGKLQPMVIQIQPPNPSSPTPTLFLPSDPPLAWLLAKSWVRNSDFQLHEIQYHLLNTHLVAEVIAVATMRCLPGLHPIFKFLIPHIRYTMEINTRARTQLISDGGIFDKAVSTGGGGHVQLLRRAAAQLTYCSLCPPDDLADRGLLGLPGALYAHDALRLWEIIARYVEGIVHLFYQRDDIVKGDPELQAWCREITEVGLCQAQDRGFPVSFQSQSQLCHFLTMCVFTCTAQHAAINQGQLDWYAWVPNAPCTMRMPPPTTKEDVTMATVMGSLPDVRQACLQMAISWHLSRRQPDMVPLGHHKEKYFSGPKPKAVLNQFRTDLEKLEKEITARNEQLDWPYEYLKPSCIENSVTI
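Hydroperoxide product was detected by ferrous iron/xylenol orange as the 573 to 405 nm absorbance ratio. Arachidonic acid at 40 uM (final) was turned over for 30 min at room temperature by 150 nM human 12hLO, pH 7.0 Hepes buffer, after 15 min compound preincubation.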
HP1b chromo inh – HTS for Inhibitors of HP1-beta Chromodomain Interactions with Methylated Histone Tails; Chromobox protein homolog 1 (Homo sapiens), P83916; AlphaScreen HP1-beta / biotin-H3K9me3 peptide binding; Potency, µM (titrated, usually from 114 µM), inactives show top-dose activity change, negative = inhibition, actives largely listed as inhibitors; 390,000 compounds, 0.56% hits; AID 540317, 2011; further: nearly all actives have a fitted effect of over 70% in size
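HP1-beta protein (50 nM final) preincubated 30 min at room temperature with biotinylated H3(1-18)K9me3 peptide (50 nM) in PBS pH 7.4, 0.01% Tween-20, then compound added for 30 min. AlphaScreen streptavidin donor/nickel chelate acceptor beads (10 ug/mL final), 30 min dark, luminescence read.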
G9a inh – qHTS Assay for Inhibitors of Histone Lysine Methyltransferase G9a. G9a H3K9 monomethylation, AlphaScreen, 2 h. Histone-lysine N-methyltransferase EHMT2 (Homo sapiens), Q96KQ7. AID 504332, 2011. Potency, µM (top dose mostly 102 µM), for the others: at the top dose activity, negative = inhibition, most hits filed as inhibitors. 350,000 compounds, 8.8% hits; further: on the % scale 0 is the no-effect control and ±100 the full control effect; nearly all actives have a fitted effect of over 75% in size
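AlphaScreen detection with an anti-monomethyl H3K9 antibody quantified product after a 2 h room-temperature reaction containing 500 nM biotinylated H3K9 peptide, 20 µM SAM and 20 nM enzyme, which had been preincubated 15 min with compound.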
BAZ2B inh – qHTS Assay for Inhibitors of BAZ2B. 360,000 compounds, 4.4% hits. AID 504333, 2011. Potency, µM (series often up to 114 µM), without a hit: at the highest dose activity change, negative = inhibition, most hits filed as inhibitors. AlphaScreen BAZ2B-H3K14Ac peptide displacement. Bromodomain adjacent to zinc finger domain protein 2B (Homo sapiens), Q9UIF8; further: on the % scale 0 is the no-effect control and ±100 the full control effect; nearly all actives have a fitted effect of over 60% in size
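AlphaScreen displacement of biotin-H3(5-23)K14Ac peptide (50 nM final) from BAZ2B (50 nM final) in PBS pH 7.4, 0.01% Tween-20; complex preformed 30 min RT, then compounds (top 110 uM) 30 min RT, beads 20 min dark.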
JMJD2A Tudor – qHTS Assay for Inhibitors of JMJD2A-Tudor Domain | Lysine-specific demethylase 4A (Homo sapiens), O75164 | AlphaScreen JMJD2A-Tudor / H3K4me3 peptide binding | Potency, µM (titrated, usually from 114 µM), without a hit: top-dose activity change, negative = inhibition, most hits filed as inhibitors | 390,000 compounds, 4.4% hits | AID 504339, 2011; further: on the % scale 0 is the no-effect control and ±100 the full control effect; nearly all actives have a fitted effect of over 50% in size
Sfp PPTase inh – qHTS Assay for Inhibitors of Bacillus subtilis Sfp phosphopantetheinyl transferase (PPTase); 4'-phosphopantetheinyl transferase ffp (Bacillus subtilis), Q9F4F7; Biochemical Sfp PPTase activity, qHTS; Potency, µM, for inactives: largest response in the series, negative = inhibition, actives largely listed as inhibitors; 310,000 compounds, 3.5% hits; AID 1490, 2009;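 further: the enzyme is Sfp with the accession as filed and its product quenches rhodamine fluorescence; 0% = enzyme reaction without inhibitor and -100% = no enzyme wells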
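After 15 min at room temperature with compound, 15 nM Sfp received 5 uM rhodamine-CoA plus 12.5 uM BHQ-2-ybbR (50 mM Hepes pH 7.6, 10 mM MgCl2). Rate came from the fluorescence difference over 30 min, ex 525/em 598 nm.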
* marks the source's active call; other numbers are inactive results; ? = inconclusive; . = not tested or not shown; [ ] = remark or other dose. The call rests on the fitted dose curve; in most records, active means well fitted curve in the direction sought with a large enough effect; inconclusive means small, poorly fitted or top-dose-only effect, or another doubt; inactive means no such curve, though single readings can be large; an effect the other way counts as inactive or inconclusive. Potency means the concentration at half of the fitted maximal effect.

SMILES | ALOX12 inh | HP1b chromo inh | G9a inh | BAZ2B inh | JMJD2A Tudor | Sfp PPTase inh
O=C(Nc1ccc(N2CCC(c3ccccc3)C2)c(C(=O)O)c1)c1ccc(Cl)cc1 (stereo unspecified) | ? | 16.1% | 10µM* | -34.2% | ? | .
Cc1ccc(NC(=O)CSCc2cc(=O)n3nc(C4CC4)sc3n2)cc1 | -0.4% | 14.7% | 21.2% | -19.6% | 31.6µM* | 8.8%
Cc1ccc(C(=O)Nc2ncccc2O)o1 | 0.6% | -17.0% | 6.0%[12.7 µM] | ? | 3.55µM* | .
O=c1[nH][nH]cc1C=Nc1cc(Cl)ccc1O | -13.3% | 32.7% | ? | 14.1µM* | 79.4µM* | 17.1%
Cc1ccc(C(=O)/C=C\C(=O)c2ccc(C)cc2)cc1 | ? | -5.3% | 1.58µM* | -10.0% | -19.0% | 1.78µM*
Cc1ccc2oc(-c3ccc(Cl)c(NC(=O)c4ccc([N+](=O)[O-])o4)c3)nc2c1 | 17.6% | . | . | . | . | .
COc1ccc(N2C(=O)CC(c3ccc([N+](=O)[O-])cc3)C2=O)cc1 (stereo unspecified) | . | 37.0% | ? | -2.4% | -1.7% | 15.7%
C/C(=N\NC(=S)NCC(C)(C)C)c1cc(F)cc(F)c1O | ? | 9.0% | -1.4% | 7.08µM* | -25.4% | 22.8%
COc1ccc(-c2coc3c(C)c(OCCN4CCCCC4)ccc3c2=O)cc1 | -24.1% | . | . | . | . | .
O=C(N/N=C/c1cccs1)c1ccccc1 | 35.2% | . | . | . | . | .
COc1ccc(C(CCN2CCCC(C)C2)c2c(OC)cc(OC)c3c2OC(=O)CC3c2cc(OC)c(OC)c(OC)c2)cc1 (stereo unspecified) | . | 6.8% | -5.8%[59 µM] | -24.4% | -21.4% | 1.7%
CCNC(=O)c1coc(COc2ccc3c(c2)C(c2cccc(F)c2)N(C(=O)C(C)(C)C)CC3)n1 (stereo unspecified) | 7.0% | . | . | . | . | .
Cc1nnc2ccc(NCc3ccccc3F)nn12 | 47.8% | . | . | . | . | .
O=C(OCc1ccc(F)cc1)c1cccc(S(=O)(=O)N2CCCCC2)c1 | 1.0% | . | . | . | . | .
Cc1cc(C)c(NC(=O)C2CCCCN2C)c(C)c1 (stereo unspecified) | ? | 24.7% | 89.1µM* | ? | -14.5% | -1.4%
O=c1cc[nH]c2cc(C(F)(F)F)ccc12 | -7.2% | -0.7% | 18.8%[0.501 µM] | ? | -17.4% | 12.3%
Cn1cc(CN2CCC(C(O)c3cccnc3)CC2)c(-c2ccc(C3CCCCC3)cc2)n1 (stereo unspecified) | 71.1% | . | . | . | . | .
COc1cccc(C(=O)NN2C(=O)C3C4C=CC(O4)C3C2=O)c1 (stereo unspecified) | 428.1% | 57.8% | ? | -1.6% | -8.3% | ?
COC(=O)[C@]12CCC(C)(C)C[C@@H]1[C@@H]1C(=O)C=C3[C@@]4(C)C=C(C#N)C(=O)C(C)(C)[C@@H]4CC[C@@]3(C)[C@]1(C)CC2 | 9.68µM* | . | . | . | . | .
CCOC(=O)N1CCN(C(=O)C2CCN(C(=O)c3ccccc3C)CC2)CC1 | ? | 7.94µM* | . | . | 7.08µM* | .
O=C(CC(Sc1ccc(Br)cc1)C(=O)O)c1ccc(F)cc1 (stereo unspecified) | 15.0% | 56.9% | ? | -15.1% | 19.8% | 44.7µM*
CC1Cc2ccccc2N1C(=O)COC(=O)c1ccc(-n2cnnn2)cc1 (stereo unspecified) | 25.6% | . | . | . | . | .
FC(F)(F)c1ccc(Cl)c(NC2=NCCCCC2)c1 | 1.3% | 18.6% | 29.1% | 0.5% | -7.5% | 9.5%
CN(C)c1ccc(CC2C(=O)Nc3ccccc32)cc1 (stereo unspecified) | 100.1% | 28.2µM* | 3.16µM* | ? | 7.08µM* | 44.7µM*
CCN1CCc2c(sc(NC(=O)Nc3cccc(C(C)=O)c3)c2C(N)=O)C1 | 3.3% | . | . | . | . | .

Screening results (PubChem BioAssay)
